Laboratory results taken from PubChem BioAssay.

The compounds below were run against Follistatin-related protein 3 (Homo sapiens) (UniProt O95633) (assay: FSTL3 binders on small-molecule microarrays, primary screen, biochemical, small-molecule microarray, 635 nm fluorescence (AID 1105;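 further: score merges emission near 667 nm and signal to noise per printed spot across three slides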)). Conditions: FSTL3 binding, higher = more signal.
Chain of Follistatin-related protein 3 (Homo sapiens) (O95633 whole entry, looked up): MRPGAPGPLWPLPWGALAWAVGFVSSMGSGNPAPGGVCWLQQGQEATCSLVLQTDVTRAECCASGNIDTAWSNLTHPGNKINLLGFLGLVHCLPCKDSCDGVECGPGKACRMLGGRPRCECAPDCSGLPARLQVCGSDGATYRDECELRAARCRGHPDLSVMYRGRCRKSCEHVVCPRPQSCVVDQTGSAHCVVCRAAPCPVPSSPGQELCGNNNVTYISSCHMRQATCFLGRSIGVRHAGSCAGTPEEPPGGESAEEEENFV

**Q.** For `COc1cc2c(cc1O)C(c1ccc(CN3CCCC3)cc1)N(Cc1cc3c(cc1Br)OCO3)CC2` (stereo unspecified), which composite z-score is on record?
**A.** 0.583

**Q.** With `CCCC[C@@H]1C[C@H]1[C@@H](NC(=O)c1cccs1)c1ccccc1C(F)(F)F` as the compound, how does the composite z-score read?
**A.** -0.697

**Q.** `CCOC(=O)C1=C[C@@H](c2ccccc2)N(S(=O)(=O)c2ccc(C)cc2)[C@H]1c1ccc(OC)cc1` was tested. Which composite z-score did it give?
**A.** 0.652

**Q.** For `C=CCC(OC(C)=O)[C@@H]1[C@@H](N(Cc2ccc(-c3cccc(C(F)(F)F)c3)o2)C(=O)Cc2ccc(OC)cc2)c2cc(OCCCO)ccc2N1C(=O)c1ccc(-c2ccccc2)cc1` (stereo partly specified), which composite z-score is on record?
**A.** -0.119

**Q.** With `C=CC[C@@H](OC(=O)Nc1ccc(SC)cc1)c1ccc(O)c(F)c1` as the compound, how does the composite z-score read?
**A.** 0.155

**Q.** With `CCCCC=C[C@@H](NC(=O)OCc1ccccc1Cl)c1ccccc1` as the compound, how does the composite z-score read?
**A.** 1.19

**Q.** How did the composite z-score turn out when `C=CCC(OC(C)=O)[C@@H]1[C@@H](N(Cc2cccc3ccccc23)C(=O)Cc2ccc(OC)cc2)c2cc(OCCCO)ccc2N1C(=O)c1ccc(-c2ccccc2)cc1` (stereo partly specified) was run?
**A.** -0.0555

**Q.** With `CCCC=C(CCC)[C@@H](NP(=O)(c1ccccc1)c1ccccc1)c1ccc(-c2ccccc2)cc1` as the compound, how does the composite z-score read?
**A.** 1.18

**Q.** With `COCCCNC(=O)[C@@]1(CCC(=O)OC(C)(C)C)N=C(c2ccc(OCCCO)cc2)O[C@H]1c1ccccc1N=[N+]=[N-]` as the compound, how does the composite z-score read?
**A.** 0.209

**Q.** How did the composite z-score turn out when `O=C(Cc1ccccc1)[C@H]1C2C=CCCC(c3ccccc3)=C2CN1Cc1ccccc1` (stereo partly specified) was run?
**A.** -0.137

**Q.** For `COC(=O)[C@@]1(Cc2ccc(F)cc2)[C@H]2c3cc(C(=O)N4CCCC4)n(Cc4ccc(C)c(F)c4F)c3C[C@H]2CN1C(=O)c1ccccc1`, which composite z-score is on record?
**A.** -1.07

**Q.** Which composite z-score does the source give for `COc1ccc(C#Cc2ccc3c(c2)[C@]2(C(=O)N3)[C@H](C(=O)O)[C@H]3C(=O)O[C@H](c4ccccc4)[C@H](c4ccccc4)N3[C@@H]2c2ccc(O)cc2)cc1` here?
**A.** -0.382

**Q.** `CCC#CCN(Cc1ccccc1Br)[C@H](/C=C/C1CC1)[C@@H](O)Cc1ccccc1` was tested. Which composite z-score did it give?
**A.** -0.583

**Q.** How did the composite z-score turn out when `COC(=O)[C@@]1(Cc2ccccc2)[C@H]2c3cc(C(=O)N(C)C)n(Cc4ccc(C)o4)c3C[C@H]2CN1C(=O)c1ccccc1` was run?
**A.** 0.897

**Q.** How did the composite z-score turn out when `CC(C)NC(=O)[C@@]1(C)c2ccccc2C(=O)N(Cc2ccc(OC(F)(F)F)cc2)[C@H]1c1ccc(CO)cc1` was run?
**A.** -1.19

**Q.** With `COc1ccc([Si](C)(C)[C@@H]2[C@@H](CC(=O)N3CCC[C@H]3CO)O[C@]3(C(=O)N(Cc4cccc(N5C(=O)COc6ccccc65)c4)c4ccccc43)[C@H]2C)cc1` as the compound, how does the composite z-score read?
**A.** 0.579

**Q.** How did the composite z-score turn out when `CCCC[C@@H](O)C1=C(COC)C[C@H]2C(=O)N(C)C(=O)[C@H]2[C@H]1CO` was run?
**A.** 0.344

**Q.** Which composite z-score does the source give for `COc1ccc([Si](C)(C)[C@@H]2[C@@H](CC(=O)N(CCO)Cc3ccccc3)O[C@]3(C(=O)N(Cc4cccc(N5CCCCC5=O)c4)c4ccccc43)[C@H]2C)cc1` here?
**A.** 0.84

**Q.** How did the composite z-score turn out when `COc1ccc(CCNC(=O)[C@@]2(Sc3ccc(C)cc3)CC(=O)N(Cc3ccccc3C(F)(F)F)[C@@H]2c2ccc(CO)cc2I)cc1` was run?
**A.** -1.64

**Q.** `[N-]=[N+]=Nc1ccccc1[C@@H]1OC(c2ccc(OCCCO)cc2)=N[C@]1(Cc1ccccc1)C(=O)N1CCCCC1` was tested. Which composite z-score did it give?
**A.** 1.07

**Q.** How did the composite z-score turn out when `Cc1ccc(S[C@]2(C(=O)NCc3ccccc3)CC(=O)N(C3CCCCC3)[C@@H]2c2ccc(CO)cc2I)cc1` was run?
**A.** 0.226

**Q.** How did the composite z-score turn out when `COc1ccc([Si](C)(C)[C@H]2[C@H](CC(=O)N(CCO)Cc3ccccc3)O[C@@]3(C(=O)N(C)c4c(Br)cc(C)cc43)[C@@H]2C)cc1` was run?
**A.** 1.18

**Q.** For `[N-]=[N+]=Nc1ccccc1[C@@H]1OC(c2ccc(OCCCO)cc2)=N[C@]1(Cc1ccccc1)C(=O)O`, which composite z-score is on record?
**A.** 0.455

**Q.** For `CCCC1(C(=O)OC)C=C2C(=C(C)C(=O)C2C)CN1` (stereo unspecified), which composite z-score is on record?
**A.** -0.105

**Q.** Which composite z-score does the source give for `COCC(=C=CC[C@H](O)c1ccccc1OCCO)C[C@H](O)c1ccccn1` here?
**A.** -0.114

**Q.** With `Oc1ccc2cc[n+](Cc3cc4c(cc3Br)OCO4)cc2c1` as the compound, how does the composite z-score read?
**A.** -0.456

**Q.** How did the composite z-score turn out when `CC(C)[Si]1(C(C)C)OCc2cc(C3CC3)nc(-c3ccc(Oc4ccccc4)cc3)c21` was run?
**A.** -0.816

**Q.** With `[N-]=[N+]=Nc1ccccc1C[C@]1(C(=O)N2CCOCC2)COC(c2ccc(OCCCO)cc2)=N1` as the compound, how does the composite z-score read?
**A.** 0.634

**Q.** Which composite z-score does the source give for `[N-]=[N+]=Nc1ccccc1C[C@@]1(C(=O)NCCN2CCOCC2)N=C(c2ccc(OCCCO)cc2)O[C@@H]1c1ccccc1N=[N+]=[N-]` here?
**A.** 0.453

**Q.** Which composite z-score does the source give for `CCCCC(CC)C(O)C1C=CC2C(=O)N(C)C(=O)C2N1Nc1ccccc1` (stereo unspecified) here?
**A.** 0.192

**Q.** For `O=C1N(CCS(=O)(=O)c2ccccc2)c2ccccc2[C@H]2OC(c3ccc(OCCCO)cc3)=N[C@@]12Cc1ccccc1`, which composite z-score is on record?
**A.** 1.1

**Q.** How did the composite z-score turn out when `COc1ccc(C#Cc2ccc3c(c2)[C@]2(C(=O)N3)[C@H](c3ccc(O)cc3)N3[C@H](c4ccccc4)[C@H](c4ccccc4)OC(=O)[C@H]3[C@@H]2C(=O)Nc2nc3ccccc3s2)cc1` was run?
**A.** 1.2

**Q.** With `CCOc1cc(C(O)C2C=CC3C(=O)NC(=O)C3N2Nc2ccc(Cl)cc2Cl)ccc1O` (stereo unspecified) as the compound, how does the composite z-score read?
**A.** -0.859

**Q.** With `Cc1ccc(S[C@]2(C(=O)NCC(F)(F)F)CC(=O)N(Cc3cc(C(F)(F)F)cc(C(F)(F)F)c3)[C@@H]2c2ccc(CO)cc2I)cc1` as the compound, how does the composite z-score read?
**A.** 0.0535

**Q.** With `C=CCC(OC(C)=O)[C@@H]1[C@@H](N(Cc2cc3ccccc3o2)C(=O)Cc2ccc(F)cc2)c2cc(OCCCO)ccc2N1C(=O)Cc1ccc2ccccc2c1` (stereo partly specified) as the compound, how does the composite z-score read?
**A.** -0.656

**Q.** For `CO[C@H]1O[C@H](CO)[C@@H](OC(=O)Nc2ccccc2)[C@H](OC(=O)c2cc3ccccc3[nH]2)[C@H]1OC(=O)c1cc2ccccc2[nH]1`, which composite z-score is on record?
**A.** 0.306
